Screens deposited in PubChem by National Center for Advancing Translational Sciences (NCATS).
BAZ2B block – BAZ2B (human) inhibition. hit rate 4.4% among 360,000. AID 504333. Potency, µM (top dose mostly 114 µM), actives largely listed as inhibitors. AlphaScreen BAZ2B-H3K14Ac peptide displacement. Q9UIF8; note: nearly all actives have a fitted effect of over 60% in size
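Multi-concentration screen (max 110 uM) measuring displacement of acetylated histone H3 peptide from BAZ2B by AlphaScreen, using 50 nM protein, 50 nM peptide and 10 ug/mL streptavidin donor plus Ni-chelate acceptor beads.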
G9a block – G9a (human) methyltransferase inhibition. Q96KQ7. G9a H3K9 monomethylation, AlphaScreen, 2 h. Potency, µM (top dose mostly 102 µM), actives largely listed as inhibitors. hit rate 8.8% among 350,000. AID 504332; note: nearly all actives have a fitted effect of over 75% in size
Target sequence (Q96KQ7 913-1193 limits assumed): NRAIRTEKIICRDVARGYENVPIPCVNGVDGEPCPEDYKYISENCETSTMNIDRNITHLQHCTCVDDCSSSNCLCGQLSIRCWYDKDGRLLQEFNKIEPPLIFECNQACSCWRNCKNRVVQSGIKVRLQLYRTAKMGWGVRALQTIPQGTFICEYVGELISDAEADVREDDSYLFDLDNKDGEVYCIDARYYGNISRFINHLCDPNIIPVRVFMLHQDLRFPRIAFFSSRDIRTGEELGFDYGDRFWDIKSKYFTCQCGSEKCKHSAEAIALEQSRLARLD
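Readings reflect AlphaScreen signal from monomethyl-H3K9 antibody detection. HMT at 20 nM; substrate b-H3K9 500 nM; cofactor SAM 20 uM; 2 h RT reaction; compounds tested as titrations in qHTS with 15 min preincubation.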
JMJD2A Tudor inh – JMJD2A Tudor domain (human) inhibition; AlphaScreen JMJD2A-Tudor / H3K4me3 peptide binding; Potency, µM (top dose mostly 114 µM), usual class: inhibitors; hit rate 4.4% among 390,000; AID 504339; note: nearly all actives have a fitted effect of over 50% in size
L3MBTL1 block – inhibitors of human L3MBTL1 | Q9Y468 | AID 485360 | AlphaScreen L3MBTL1–H3K9me1 peptide binding | hit rate 0.66% among 230,000 | Potency, µM (titrated, usually from 57.1 µM), actives largely listed as inhibitors; note: nearly all actives have a fitted effect of over 60% in size
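AlphaScreen assay: L3MBTL1 (50 nM final) was preincubated 30 min at room temperature with biotinylated H3(1-15)K9me1 peptide (75 nM final), then 30 min with library compounds; streptavidin donor and nickel chelate acceptor beads (10 ug/mL final) added, 30 min dark.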
HP1b chromo inh – blocks HP1-beta chromodomain binding to methylated histone tails. P83916. AlphaScreen HP1-beta / biotin-H3K9me3 peptide binding. Potency, µM (highest dose often 114 µM), usual class: inhibitors. hit rate 0.56% among 390,000; note: nearly all actives have a fitted effect of over 70% in size
Target sequence (P83916 whole entry, looked up): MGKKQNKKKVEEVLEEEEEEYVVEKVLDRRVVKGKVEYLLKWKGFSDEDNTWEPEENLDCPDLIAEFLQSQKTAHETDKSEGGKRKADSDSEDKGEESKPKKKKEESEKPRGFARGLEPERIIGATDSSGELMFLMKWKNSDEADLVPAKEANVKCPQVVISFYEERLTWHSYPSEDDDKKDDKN
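HP1-beta protein (50 nM final) preincubated 30 min at room temperature with biotinylated H3(1-18)K9me3 peptide (50 nM) in PBS pH 7.4, 0.01% Tween-20, then compound added for 30 min. AlphaScreen streptavidin donor/nickel chelate acceptor beads (10 ug/mL final), 30 min dark, luminescence read.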
Sfp inh – blocks B. subtilis Sfp PPTase activity; Q9F4F7; Biochemical Sfp PPTase activity, qHTS; Potency, µM, most hits filed as inhibitors; hit rate 3.5% among 310,000; AID 1490;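 note: the enzyme is Sfp with the accession as filed and its product quenches rhodamine fluorescence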
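Compounds were incubated with enzyme (final 15 nM) for 15 min at room temperature before substrate addition started the reaction. Fluorescence at 525 nm excitation, 598 nm emission was recorded immediately and after 30 minutes.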
Each line names hits and unclear results; the compound was inactive in the other large screens. Shown are actives, neighbours in structure and some others; about 12% of the full set was active somewhere. Calls come from the whole dose curve; as a rule, active = well fitted curve in the direction sought with a large enough effect; inconclusive = small, poorly fitted or top-dose-only effect, or another doubt; inactive = no such curve, though single readings can be large; an effect the other way counts as inactive or inconclusive.

CC1CCN(S(=O)(=O)c2cc(F)ccc2CN2C(=O)c3cccnc3C2=O)CC1	BAZ2B block 56.2µM (no result: L3MBTL1 block)
C=NC(C(=O)NC1C(=O)N2C1SC(C)(C)C2C(=O)O)c1ccccc1 (stereo not given)	none (no result: BAZ2B block, JMJD2A Tudor inh, L3MBTL1 block, HP1b chromo inh)
Cc1cccc(NC(=O)CN2C(=O)N/C(=C\c3ccc(-c4cccc(C(=O)O)c4)o3)C2=O)c1	G9a block 45µM, Sfp inh 40µM (no result: L3MBTL1 block)
O=C1N(Cc2ccccc2)CC2(Br)COCOC12O (stereo not given)	JMJD2A Tudor inh 3.5µM, HP1b chromo inh 7.1µM (no result: BAZ2B block, G9a block, L3MBTL1 block, Sfp inh)
COC(=O)c1cc(NC(=O)Cc2ccc(OC)c(OC)c2)cc(C(=O)OC)c1	JMJD2A Tudor inh 45µM
COc1ccc(C)cc1NC(=O)CSc1ccc(-c2ccccn2)nn1	BAZ2B block 3.5µM, JMJD2A Tudor inh 4.5µM (no result: L3MBTL1 block)
CCOc1c(N2CCOCC2)c(=O)c1=O	none (no result: G9a block, L3MBTL1 block)
O=C(CCc1ccccc1)N1CCN(S(=O)(=O)c2cccs2)CC1	none (no result: L3MBTL1 block)
CC(N=C1NS(=O)(=O)c2ccccc21)C(=O)Nc1ccc(F)cc1Cl (stereo not given)	none (no result: Sfp inh)
COc1ccccc1NC(=O)CCC(=O)Nc1cc(OC)c(NC(=O)c2cccs2)cc1OC	JMJD2A Tudor inh 79µM (no result: L3MBTL1 block)
CCCc1nc2ccccc2c(=O)n1/N=C/c1ccc(O)cc1	none
CCOc1ccc(CCNC(=O)c2cc3c(-c4ccccc4F)nn(C)c3s2)cc1	none (no result: L3MBTL1 block, Sfp inh)
CC(=O)c1ccc(S(=O)(=O)Nc2ccc(-c3ccc(N4CCCCC4)nn3)cc2)cc1	G9a block inconclusive (no result: L3MBTL1 block, Sfp inh)
CCCS(=O)(=O)N1CCN(C(=O)COc2ccccc2)CC1	none (no result: L3MBTL1 block)
O=C(NCc1ccco1)/C(=C/c1ccco1)NC(=O)c1ccc(Br)o1	G9a block inconclusive, L3MBTL1 block inconclusive, Sfp inh inconclusive
O=C(Nc1ccc2c(c1)C(=O)NC2=O)c1ccccc1	none
CCN1C(=O)/C(=C\c2ccncc2)SC1=Nc1ccc(C)c(C)c1	BAZ2B block 31.6µM, G9a block inconclusive, JMJD2A Tudor inh 50.1µM, HP1b chromo inh inconclusive
CC(=O)N1CC[C@H]2CC(=O)CC[C@@]21C	none (no result: BAZ2B block, JMJD2A Tudor inh, L3MBTL1 block, HP1b chromo inh)
COc1ccc(-c2cc(C(F)(F)F)nc(SCC(=O)NCc3ccco3)n2)cc1OC	G9a block inconclusive
CCCn1c(=O)[nH]c(=O)c2c1nc(-c1ccc(OC(F)(F)C(F)C(F)(F)F)cc1)n2CCOC (stereo not given)	G9a block 25µM (no result: L3MBTL1 block)
C=CCn1c(SCC)nc2ccccc2c1=O	none (no result: BAZ2B block, G9a block, L3MBTL1 block, Sfp inh)
CCOCCCNC(=O)CN1C(=O)NC(Cc2c[nH]c3ccccc23)C1=O (stereo not given)	none (no result: L3MBTL1 block)
Cc1ccc(S(=O)(=O)Nc2ccc3nc(-c4cccn4C)[nH]c3c2)cc1	BAZ2B block 39.8µM, JMJD2A Tudor inh 15.8µM, L3MBTL1 block inconclusive, HP1b chromo inh 44.7µM, Sfp inh inconclusive
COc1cccc(C2/C(=C(\O)c3ccc4c(c3)OCCO4)C(=O)C(=O)N2Cc2cccnc2)c1 (stereo not given)	G9a block 56µM (no result: L3MBTL1 block)
COc1ccc(C2c3sc(=O)[nH]c3SC3C4CCC(C4)C23)cc1OC (stereo not given)	BAZ2B block inconclusive, G9a block 8.9µM, JMJD2A Tudor inh inconclusive, HP1b chromo inh inconclusive
CCCCCCCCCCCCC(=O)N1CCCC[C@H]1CNC(=O)[C@@H](N)CCCCN	Sfp inh 50µM (no result: BAZ2B block, G9a block, JMJD2A Tudor inh, L3MBTL1 block, HP1b chromo inh)
CC(C)CN(C(=O)COC(=O)c1cc2c(s1)CCC2)C1CCS(=O)(=O)C1 (stereo not given)	BAZ2B block 56µM, JMJD2A Tudor inh inconclusive, L3MBTL1 block 20µM
CCOc1ccc2c(c1)C(c1cccs1)=NNC(c1cccnc1)=N2	BAZ2B block 71µM, JMJD2A Tudor inh inconclusive
COc1ccccc1OCC(=O)/C=C1/N(C)c2ccccc2C1(C)C	none
CC1(CC(=O)N/N=C/c2ccc(-c3ccc(Cl)cc3)o2)OCCO1	G9a block inconclusive
N#C/C(=C(/O)CSc1ccccn1)c1nc2ccccc2s1	G9a block 45µM (no result: L3MBTL1 block)
Cc1ccnc(SCC(=O)c2cc3ccccc3o2)n1	G9a block 45µM
Clc1cc2c(c(CSc3nc4ccccc4n4cccc34)c1)OCOC2	G9a block 45µM
CCc1ccc(NC(=O)N(CCN2CCOCC2)Cc2ccc3c(c2)CCCN3CC)cc1	BAZ2B block inconclusive, G9a block 32µM, JMJD2A Tudor inh 22µM, HP1b chromo inh 28µM, Sfp inh inconclusive (no result: L3MBTL1 block)
Cc1cc(C)c2cc(C#N)c(SCC(=O)NCc3ccco3)nc2c1	BAZ2B block inconclusive, G9a block inconclusive, JMJD2A Tudor inh inconclusive, Sfp inh 22.4µM (no result: L3MBTL1 block)
CCOC(=O)Cc1csc(NC(=O)CSc2cc(Cl)ccc2Cl)n1	BAZ2B block inconclusive, G9a block 22µM
CC(C)(C)OC(=O)Cc1nnc(-c2nc3ccccc3[nH]2)s1	none (no result: BAZ2B block, G9a block, L3MBTL1 block, HP1b chromo inh, Sfp inh)
CCOC(=O)c1[nH]c(C)c(/C(O)=C2\C(=O)C(=O)N(CCCN3CCOCC3)C2c2cccs2)c1C (stereo not given)	none (no result: G9a block)
O=C(Cc1ccc(F)cc1)NC1CCS(=O)(=O)C1 (stereo not given)	none (no result: Sfp inh)
CCOc1cccc(/C(O)=C2/C(=O)C(=O)N(Cc3ccco3)C2c2ccncc2)c1 (stereo not given)	BAZ2B block inconclusive, G9a block 45µM, JMJD2A Tudor inh inconclusive
Cn1c(SCC(=O)c2ccccc2)nnc1C1CC1	G9a block 40µM, Sfp inh 56µM
COC(=O)c1c(-c2ccc(S(C)(=O)=O)cc2)sc2cc(OC)ccc12	JMJD2A Tudor inh inconclusive (no result: BAZ2B block, G9a block, Sfp inh)
CN(C)CCNc1ccc(CO)c2sc3ccc(O)cc3c(=O)c12	JMJD2A Tudor inh 50µM, HP1b chromo inh 71µM (no result: BAZ2B block, G9a block, L3MBTL1 block, Sfp inh)
COCCn1c(=O)c(-c2cccs2)nc2cnc(Oc3ccc(OC)cc3)nc21	none (no result: BAZ2B block, JMJD2A Tudor inh, L3MBTL1 block, HP1b chromo inh)
Cc1cccc(Oc2ccccc2NC(=O)CSCC(=O)Nc2cc(C)on2)c1	G9a block 10µM (no result: Sfp inh)
COc1ccc(NC(=S)N2CCCN(Cc3cccc(Cl)c3)C2)cc1	BAZ2B block inconclusive, JMJD2A Tudor inh inconclusive (no result: L3MBTL1 block)
COc1ccccc1NC(=O)CN1CCC(n2nnc3cc(F)ccc32)CC1	none (no result: L3MBTL1 block)
Cc1ccc(C(=O)NCC(=O)OCC(=O)c2cc(C)n(Cc3ccco3)c2C)cc1	BAZ2B block inconclusive, G9a block 45µM, JMJD2A Tudor inh inconclusive, HP1b chromo inh inconclusive
O=[N+]([O-])c1cc([N+](=O)[O-])c(Oc2cncc(Cl)c2)cc1NC1CCCCCCC1	BAZ2B block inconclusive, G9a block inconclusive, JMJD2A Tudor inh inconclusive, HP1b chromo inh inconclusive
CCOc1ccccc1NC(=O)C(CC)n1c(C(=O)OC)cc2occc21 (stereo not given)	BAZ2B block inconclusive, G9a block inconclusive (no result: L3MBTL1 block, Sfp inh)
CCN(CC)C(=O)CSc1nc2c(sc(=S)n2-c2ccccc2)c(=O)n1-c1ccc(OC)cc1OC	G9a block 2µM, JMJD2A Tudor inh inconclusive, HP1b chromo inh inconclusive, Sfp inh 22.4µM (no result: L3MBTL1 block)
CC(C)N(C(=O)CSc1nc2c([nH]1)c(=O)n(C)c(=O)n2C)c1ccccc1	G9a block 25.1µM
O=S1(=O)CC(O)C(N=Nc2c(O)n(Cc3ccccc3)c3ccccc23)C1 (stereo not given)	BAZ2B block inconclusive, G9a block 40µM, HP1b chromo inh inconclusive
COc1ccc2nc(NC(=O)C3CCCN(S(=O)(=O)c4cccs4)C3)sc2c1 (stereo not given)	none (no result: L3MBTL1 block)
COc1cc(C(CCN2CCCC2)c2c(OC)cc(OC)c3c(-c4ccccc4)cc(=O)oc23)cc(OC)c1OC (stereo not given)	JMJD2A Tudor inh inconclusive (no result: L3MBTL1 block)
